Potency and outcome data for 10 molecules are collected here from PubChem BioAssay (Tox21).

The structures appear in SMILES notation. A number with no mark means an inactive call. Inconclusive results are not listed. The source made the active and inactive calls. Unless noted, the call rests on the fitted dose curve; in most records, active means well fitted curve in the direction sought with a large enough effect in the repeat runs; inconclusive means weak or mixed curves; inactive means no such curve, though single readings can be large; an effect the other way counts as inactive or inconclusive.

The nature of assay [1]: qHTS assay to identify small molecule antagonists of the sonic hedgehog signaling (Shh) pathway (AID 1259369; calls by dose curve; further: nearly all actives have a fitted effect of over 45% in size). The procedure, abridged:
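Antagonist mode: compound added to 3T3 Gli1-Luc cells followed by conditioned-medium stimulation, 24 h at 37 C, 5% CO2. Inhibition taken as loss of Gli1-driven luciferase luminescence.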
In general terms: In qHTS, concentration-response curves come from the screen itself.

Assay [2] in a line: qHTS assay to identify small molecule agonists of the estrogen receptor beta (ER-beta) signaling pathway - cell viability counter screen (AID 1259380). Further: nearly all actives have a fitted effect of over 30% in size. Further: potency means the concentration at half of the fitted maximal effect. The procedure, abridged: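 Cell viability counter screen: CellTiter-Glo luminescence (30 min, room temperature) measured in the same wells as the beta-lactamase readout, after 16 hr compound exposure at 37C of ER-beta-bla HEK293T cells in 2% charcoal-stripped FBS medium.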

A short description of assay [3]: qHTS assay to identify small molecule antagonists of the estrogen receptor beta (ER-beta) signaling pathway - cell viability counter screen (AID 1259382). Further: series mostly up to about 92 µM; nearly all actives have a fitted effect of over 55% in size. A digest of the protocol:
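Cytotoxicity was measured in the same wells by CellTiter-Glo luminescence after 30 min at room temperature. Cells were ER-beta-bla HEK293T in charcoal-stripped serum, given compound together with 1 nM E2 and incubated 16 h at 37C.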

Assay [4] concerns the target Estrogen receptor (Homo sapiens) (UniProt P03372). Briefly: qHTS assay to identify small molecule agonists of the estrogen receptor alpha (ER-alpha) signaling pathway in the presence of an antagonist (AID 1259383; calls by dose curve; further: nearly all actives have a fitted effect of over 15% in size; further: potency means the concentration at half of the fitted maximal effect; on activation: top concentration of the series differs between compounds). A digest of the protocol:
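Agonist-mode confirmation run in the presence of 10.0nM (final) ICI-182,780 antagonist. The reporter was ERE-driven luciferase in VM7Luc4E2 cells, grown in charcoal-stripped serum. Cells were exposed to 15-concentration compound series for 22hr, then ONE-Glo luminescence was read.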

Assay [5] can be described thus: qHTS assay to identify small molecule agonists of the estrogen receptor alpha (ER-alpha) signaling pathway in the presence of an antagonist - cell viability counter screen (AID 1259386). Further: nearly all actives have a fitted effect of over 30% in size. Further: potency means the concentration at half of the fitted maximal effect. The procedure, abridged: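 Compounds tested at 15 concentrations for 22 h at 37C alongside 10.0nM (final) ICI-182,780 antagonist, in VM7Luc4E2 cells grown in phenol red-free, charcoal-stripped medium. Viability read by CellTiter-Fluor fluorescence after 1 h reagent incubation.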

Assay [6] addresses Progesterone receptor (Homo sapiens) (UniProt P06401). Briefly: qHTS assay to identify small molecule agonists of the progesterone receptor (PR) signaling pathway (AID 1346784; calls by dose curve; further: nearly all actives have a fitted effect of over 30% in size). The procedure, abridged:
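Agonist mode, quantitative HTS format in a HEK 293T line expressing a UAS-controlled beta-lactamase reporter; 16 hr compound exposure at 37C in 2% charcoal-stripped FBS, then LiveBLAzer B/G FRET fluorescence.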

For assay [7] the target is unchanged. Briefly: qHTS assay to identify small molecule antagonists of the progesterone receptor (PR) signaling pathway (AID 1346795; active means well fitted inhibition curve with a large enough effect in the signal ratio in the repeat runs, not every such curve was filed as active; the % refers to the signal ratio). A digest of the protocol: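 HEK293T PR-UAS-bla reporter cells in charcoal-stripped serum (2%) received compound after a 6 hr settling period, followed by R5020 agonist at 1 nM final; 16 hr incubation preceded the FRET substrate step and fluorescence measurement.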

A short description of assay [8]: qHTS assay to identify small molecule antagonists of the progesterone receptor (PR) signaling pathway - cell viability counter screen (AID 1346798). Further: nearly all actives have a fitted effect of over 50% in size. Further: potency means the concentration at half of the fitted maximal effect. The procedure, abridged: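 Same-well multiplex: after 16 hr at 37C with compound and R5020 stimulation, HEK293T cells carrying a UAS-bla reporter received LiveBLAzer substrate (2 hr RT), then CellTiter-Glo (30 min RT) for luminescent viability.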

Assay [9] is described as follows: qHTS assay to identify small molecule antagonists of the TGF-beta/Smad signaling pathway - cell viability counter screen (AID 1346824). Further: nearly all actives have a fitted effect of over 50% in size. A digest of the protocol:
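SBE-bla HEK 293T cells, incubated overnight, then compound plus 0.25 ng/mL TGF-beta1 (stock added) for 5 hr at 37 C. Viability was read in the same wells by CellTiter-Glo luminescence after 30 min at room temperature.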

A short description of assay [10]: qHTS assay to identify small molecule agonists of the TGF-beta/Smad signaling pathway - cell viability counter screen (AID 1346829). Further: top concentration of the series differs between compounds; nearly all actives have a fitted effect of over 45% in size. The procedure, abridged:
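CellTiter-Glo luminescence readout; SBE-bla HEK 293T cells, overnight plating, compound 5 hr at 37 C/5% CO2, then bla substrate 2 hr RT, then CellTiter-Glo 30 min RT.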

Assay [11] is described as follows: qHTS assay to identify small molecule agonists of the TGF-beta/Smad signaling pathway (AID 1346859; active means well fitted activation curve with a large enough effect in the signal ratio in the repeat runs, not every such curve was filed as active; the % refers to the signal ratio; further: series mostly up to about 77 µM). A digest of the protocol: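 Smad-responsive beta-lactamase reporter cells (HEK 293T) received compounds from DMSO stocks after overnight attachment, were incubated 5 hr, then treated 2 hr with FRET substrate before dual-emission fluorescence measurement (405 nm excitation).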

Assay [12] can be described thus: qHTS assay to identify small molecule agonists of the sonic hedgehog signaling (Shh) pathway (AID 1259368; calls by dose curve;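 further: NIH/3T3-derived 3T3Gli1-Luc cells carrying a stable Gli1-driven firefly luciferase reporter; series mostly up to about 92 µM; nearly all actives have a fitted effect of over 15% in size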). A digest of the protocol: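 Luminescence was read after 30 min at room temperature with luciferase reagent. Before that, 3T3Gli1-Luc cells (NIH/3T3 clone, stable Gli1-Luc reporter; 2,000/well) were exposed to compounds for 24 hr at 37C, 5% CO2, compounds being added 4 hr post-plating.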

Assay [13] is described as follows: qHTS assay to identify small molecule agonists of the androgen receptor (AR) signaling pathway in the presence of an antagonist - cell viability counter screen (AID 1259379). Further: nearly all actives have a fitted effect of over 25% in size. Further: potency means the concentration at half of the fitted maximal effect. The procedure, abridged:
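Cytotoxicity counter-screen run in the same wells as the nilutamide-challenged (3.0 µM final) AR agonist assay in MDA-kb2 cells. Compounds tested at 15 concentrations for 16 h, 37 °C without CO2; CellTiter-Fluor fluorescence read.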

Assay [14] in a line: qHTS assay to identify small molecule agonists or antagonists of the thyroid stimulating hormone receptor (TSHR) signaling pathway - wild type cell line counter screen (AID 1259384; calls by dose curve). The procedure, abridged:
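Wild-type Hek293 cells, 800/well, 18 h at 37C, then compound with Ro20-1724 for 30 min RT. cAMP by HTRF (cAMP-d2/anti-cAMP cryptate), 1 h RT, fluorescence read. 15 concentrations, triplicates.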

Assay [15] concerns the target Thyrotropin receptor (Homo sapiens) (UniProt P16473). Kind of assay: qHTS assay to identify small molecule antagonists of the thyroid stimulating hormone receptor (TSHR) signaling pathway (AID 1259385; calls by dose curve; further: nearly all actives have a fitted effect of over 20% in size). The procedure, abridged:
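TSHR-HEK293 cells (800/well) plated 18 h, then compounds with Ro20-1724 and TSH at 1.5 ng/mL final, 30 min at room temperature. cAMP quantified by HTRF (cAMP-d2/anti-cAMP-cryptate, 1 h); 15 concentrations in triplicate.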

Assay [16] in a line: qHTS assay to identify small molecule agonists of the progesterone receptor (PR) signaling pathway - cell viability counter screen (AID 1346799; calls by dose curve; further: nearly all actives have a fitted effect of over 45% in size). A digest of the protocol:
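Counter screen for cytotoxicity: compound-treated PR-UAS-bla HEK293T cells (16 hr, 37C, 5% CO2) were assayed with CellTiter-Glo, luminescence measured after 30 min at room temperature.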

The target in assay [17] is Thyrotropin-releasing hormone receptor (Homo sapiens) (UniProt P34981). Briefly: qHTS assay to identify small molecule antagonists of the thyrotropin-releasing hormone receptor (TRHR) signaling pathway (AID 1346877; active means well fitted inhibition curve with a large enough effect in the repeat runs, not every such curve was filed as active; further: series mostly up to about 51 µM). A digest of the protocol: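 Antagonist mode: after a 5 min room-temperature compound exposure, cells were stimulated with 1 nM (final) TRH. Dye-loaded TRHR-HEK293 cells were used, and calcium-dependent fluorescence was followed for 3 min, with 15-point titrations run in triplicate.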

Assay [18] addresses Estrogen receptor beta (Homo sapiens) (UniProt Q92731). Briefly: qHTS assay to identify small molecule agonists of the estrogen receptor beta (ER-beta) signaling pathway (AID 1259377; active means well fitted activation curve with a large enough effect in the signal ratio in the repeat runs, not every such curve was filed as active; the % refers to the signal ratio). A digest of the protocol:
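A UAS-controlled beta-lactamase reporter in ER-beta-UAS-bla HEK293T cells reports receptor activation. Compounds act for 16 hr at 37C in 2% charcoal-stripped serum, and a FRET substrate is read by fluorescence after 2 hours.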

The target is the same in assay [19]. Briefly: qHTS assay to identify small molecule antagonists of the estrogen receptor beta (ER-beta) signaling pathway (AID 1259378; active means well fitted inhibition curve with a large enough effect in the signal ratio in the repeat runs, not every such curve was filed as active; the % refers to the signal ratio). The procedure, abridged: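 ER-beta-UAS-bla HEK293T cells in 2% charcoal-stripped FBS medium treated with compound plus 1nM final 17-beta-estradiol for 16 hr at 37C. Beta-lactamase reporter read by FRET substrate fluorescence after 2 hours at room temperature.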

Assay [20] has as its target Androgen receptor (Homo sapiens) (UniProt P10275). Kind of assay: qHTS assay to identify small molecule agonists of the androgen receptor (AR) signaling pathway in the presence of an antagonist (AID 1259381; calls by dose curve; further: nearly all actives have a fitted effect of over 15% in size). A digest of the protocol: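 Agonist-mode confirmation run against 3.0 uM final nilutamide: compounds titrated at 15 concentrations onto MDA-kb2 MMTV-luciferase reporter cells. Luminescence measured with ONE-Glo following 16 hr incubation, 37C, 0% CO2.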

Chain of Estrogen receptor (Homo sapiens) (P03372 whole entry, looked up): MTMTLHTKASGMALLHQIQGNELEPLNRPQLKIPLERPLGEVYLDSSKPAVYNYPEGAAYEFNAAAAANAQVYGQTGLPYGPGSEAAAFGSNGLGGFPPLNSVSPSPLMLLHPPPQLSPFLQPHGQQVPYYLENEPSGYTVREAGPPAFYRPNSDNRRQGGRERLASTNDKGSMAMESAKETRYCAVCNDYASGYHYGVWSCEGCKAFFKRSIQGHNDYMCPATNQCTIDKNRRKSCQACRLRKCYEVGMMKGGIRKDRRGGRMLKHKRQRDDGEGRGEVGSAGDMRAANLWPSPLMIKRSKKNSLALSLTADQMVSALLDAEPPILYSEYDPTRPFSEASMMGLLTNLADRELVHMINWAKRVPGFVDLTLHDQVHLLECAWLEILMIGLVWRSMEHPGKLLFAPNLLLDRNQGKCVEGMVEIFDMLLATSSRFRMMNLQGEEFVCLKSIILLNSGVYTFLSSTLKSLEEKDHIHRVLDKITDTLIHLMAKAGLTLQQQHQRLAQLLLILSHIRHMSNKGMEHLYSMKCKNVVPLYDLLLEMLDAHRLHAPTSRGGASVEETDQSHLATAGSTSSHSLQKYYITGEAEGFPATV
Chain of Progesterone receptor (Homo sapiens) (P06401 whole entry, looked up): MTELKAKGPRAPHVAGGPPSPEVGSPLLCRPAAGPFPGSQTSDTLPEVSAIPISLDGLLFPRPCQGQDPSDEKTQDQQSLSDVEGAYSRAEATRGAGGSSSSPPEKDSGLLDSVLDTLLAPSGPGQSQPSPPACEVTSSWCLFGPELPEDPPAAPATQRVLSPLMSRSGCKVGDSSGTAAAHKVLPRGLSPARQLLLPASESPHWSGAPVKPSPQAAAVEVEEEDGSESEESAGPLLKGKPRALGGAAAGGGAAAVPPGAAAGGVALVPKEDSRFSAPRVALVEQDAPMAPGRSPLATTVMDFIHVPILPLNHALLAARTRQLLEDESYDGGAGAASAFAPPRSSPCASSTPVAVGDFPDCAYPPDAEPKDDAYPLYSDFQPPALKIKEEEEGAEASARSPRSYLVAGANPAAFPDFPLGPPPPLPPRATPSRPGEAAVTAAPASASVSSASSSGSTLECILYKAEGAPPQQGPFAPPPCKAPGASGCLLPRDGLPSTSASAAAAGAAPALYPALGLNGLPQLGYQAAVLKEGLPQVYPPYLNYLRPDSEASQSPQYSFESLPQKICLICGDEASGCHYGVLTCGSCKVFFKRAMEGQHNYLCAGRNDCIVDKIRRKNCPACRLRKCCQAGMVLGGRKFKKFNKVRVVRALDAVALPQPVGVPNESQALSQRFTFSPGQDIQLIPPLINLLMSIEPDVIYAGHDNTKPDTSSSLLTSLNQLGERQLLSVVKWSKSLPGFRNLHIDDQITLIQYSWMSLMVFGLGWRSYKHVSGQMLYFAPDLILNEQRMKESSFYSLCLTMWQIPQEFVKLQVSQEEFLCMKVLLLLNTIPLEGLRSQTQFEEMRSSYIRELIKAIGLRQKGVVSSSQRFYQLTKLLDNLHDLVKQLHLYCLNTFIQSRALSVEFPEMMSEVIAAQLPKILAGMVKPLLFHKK
Chain of Thyrotropin receptor (Homo sapiens) (P16473 whole entry, looked up): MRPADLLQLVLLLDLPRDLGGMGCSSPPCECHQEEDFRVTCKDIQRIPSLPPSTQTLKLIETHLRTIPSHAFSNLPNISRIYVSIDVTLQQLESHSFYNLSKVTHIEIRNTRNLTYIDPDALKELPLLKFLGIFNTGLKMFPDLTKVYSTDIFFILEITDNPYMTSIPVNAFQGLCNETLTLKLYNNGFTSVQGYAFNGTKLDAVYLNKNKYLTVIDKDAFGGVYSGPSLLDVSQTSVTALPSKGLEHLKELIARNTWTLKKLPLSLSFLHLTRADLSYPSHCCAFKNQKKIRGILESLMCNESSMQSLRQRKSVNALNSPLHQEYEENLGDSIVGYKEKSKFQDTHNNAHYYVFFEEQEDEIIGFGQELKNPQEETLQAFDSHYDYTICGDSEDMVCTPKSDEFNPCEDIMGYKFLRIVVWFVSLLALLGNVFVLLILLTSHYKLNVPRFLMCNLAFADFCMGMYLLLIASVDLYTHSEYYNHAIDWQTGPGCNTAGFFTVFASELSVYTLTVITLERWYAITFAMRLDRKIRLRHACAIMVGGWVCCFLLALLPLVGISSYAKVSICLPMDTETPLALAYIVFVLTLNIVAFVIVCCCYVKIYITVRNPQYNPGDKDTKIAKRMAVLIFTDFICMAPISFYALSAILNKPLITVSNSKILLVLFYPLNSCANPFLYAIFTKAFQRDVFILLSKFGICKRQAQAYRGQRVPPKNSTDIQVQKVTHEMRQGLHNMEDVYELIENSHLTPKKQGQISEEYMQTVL
Chain of Estrogen receptor beta (Homo sapiens) (Q92731 whole entry, looked up): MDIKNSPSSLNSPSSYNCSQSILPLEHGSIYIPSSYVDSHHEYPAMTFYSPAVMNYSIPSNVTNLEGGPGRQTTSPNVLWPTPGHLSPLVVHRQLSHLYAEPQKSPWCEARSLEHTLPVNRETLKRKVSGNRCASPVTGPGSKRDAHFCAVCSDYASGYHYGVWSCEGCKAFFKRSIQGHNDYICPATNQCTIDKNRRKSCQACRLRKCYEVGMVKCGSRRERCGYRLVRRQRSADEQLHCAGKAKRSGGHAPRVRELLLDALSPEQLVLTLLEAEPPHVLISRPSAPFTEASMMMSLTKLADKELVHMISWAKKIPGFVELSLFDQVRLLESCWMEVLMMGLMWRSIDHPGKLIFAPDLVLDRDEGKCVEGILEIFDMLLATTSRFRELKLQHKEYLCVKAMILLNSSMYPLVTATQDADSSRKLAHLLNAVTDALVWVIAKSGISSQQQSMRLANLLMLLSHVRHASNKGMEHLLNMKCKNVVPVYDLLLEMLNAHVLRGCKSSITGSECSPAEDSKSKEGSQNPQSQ
Chain of Thyrotropin-releasing hormone receptor (Homo sapiens) (P34981 whole entry, looked up): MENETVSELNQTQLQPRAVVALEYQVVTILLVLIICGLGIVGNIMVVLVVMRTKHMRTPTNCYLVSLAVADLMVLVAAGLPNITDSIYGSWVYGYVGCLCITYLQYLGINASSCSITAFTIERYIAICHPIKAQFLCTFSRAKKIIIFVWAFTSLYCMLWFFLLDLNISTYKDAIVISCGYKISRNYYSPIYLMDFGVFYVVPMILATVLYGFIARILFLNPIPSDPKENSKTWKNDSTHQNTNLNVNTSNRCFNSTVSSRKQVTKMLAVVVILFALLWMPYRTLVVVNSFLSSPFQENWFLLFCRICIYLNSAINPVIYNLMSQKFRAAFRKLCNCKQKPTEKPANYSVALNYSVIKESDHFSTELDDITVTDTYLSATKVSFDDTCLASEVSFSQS
Chain of Androgen receptor (Homo sapiens) (P10275 whole entry, looked up): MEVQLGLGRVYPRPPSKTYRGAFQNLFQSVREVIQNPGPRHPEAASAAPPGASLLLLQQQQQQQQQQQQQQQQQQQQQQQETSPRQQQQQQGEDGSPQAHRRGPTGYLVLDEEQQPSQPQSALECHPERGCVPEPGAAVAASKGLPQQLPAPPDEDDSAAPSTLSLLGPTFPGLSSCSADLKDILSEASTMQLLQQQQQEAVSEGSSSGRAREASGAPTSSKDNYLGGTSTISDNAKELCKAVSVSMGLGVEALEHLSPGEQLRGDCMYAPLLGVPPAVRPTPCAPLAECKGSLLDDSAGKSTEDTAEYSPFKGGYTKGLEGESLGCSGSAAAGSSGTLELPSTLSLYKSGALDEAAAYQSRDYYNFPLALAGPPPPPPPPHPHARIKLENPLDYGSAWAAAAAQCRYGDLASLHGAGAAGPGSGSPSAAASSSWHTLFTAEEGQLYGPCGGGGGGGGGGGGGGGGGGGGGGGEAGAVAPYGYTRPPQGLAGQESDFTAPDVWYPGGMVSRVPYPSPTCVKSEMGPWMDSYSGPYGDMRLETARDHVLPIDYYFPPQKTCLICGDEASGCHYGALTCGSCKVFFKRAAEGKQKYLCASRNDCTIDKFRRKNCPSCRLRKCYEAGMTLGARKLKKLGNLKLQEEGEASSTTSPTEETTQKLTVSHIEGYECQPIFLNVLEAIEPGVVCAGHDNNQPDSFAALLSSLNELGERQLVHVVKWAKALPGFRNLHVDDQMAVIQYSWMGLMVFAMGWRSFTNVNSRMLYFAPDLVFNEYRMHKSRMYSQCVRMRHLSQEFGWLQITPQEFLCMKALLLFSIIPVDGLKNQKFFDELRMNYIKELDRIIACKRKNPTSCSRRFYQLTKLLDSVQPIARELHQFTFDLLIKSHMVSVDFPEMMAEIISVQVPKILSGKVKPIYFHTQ

Take `c1ccc(CNc2ncnc3c2ncn3C2CCCCO2)cc1` (stereo unspecified): the Potency entry in [1], in [2], in [3], in assay [5], in assay [6] and in assay [7] was “inactive” each time. In addition, the Potency result in [8], in [10] and in [11] was “inactive” throughout. Also, the Potency in assay [4] is 7.7 µM (active). Moreover, the molecule was classed as inactive in assay [9].
As to `Nc1ccc(N=Nc2ccc(N)cc2)cc1`, the Potency result in assay [12], in assay [4], in assay [14], in assay [15], in assay [6] and in [7] was “inactive” throughout. Moreover, the Potency result in assay [8], in assay [16] and in assay [11] was “inactive” each time. The Potency in assay [13] is 27.3 µM (active); in [5], 24.3 µM (active). For the same molecule, the outcome in [17] was inactive.
Regarding `Cc1c[nH]c2ccccc12`, the Potency entry in assay [12], in [13], in assay [2], in [3], in assay [14] and in [15] was “inactive” each time. The Potency result in [5], in assay [6], in assay [7], in [8], in [16] and in assay [10] was “inactive” throughout. Moreover, the Potency entry in assay [11] was “inactive”. The call in assay [9] and in assay [17] was inactive.
As to `COc1ccc(CCN(C)CCCN2CCc3cc(OC)c(OC)cc3CC2=O)cc1OC`, the Potency result in assay [12], in assay [13], in assay [2], in [3], in [5] and in assay [6] was “inactive” in each case. Moreover, the Potency entry in assay [7], in assay [8], in assay [16] and in [11] was “inactive” throughout. The result in [9] and in assay [17] was inactive.
For `CC(C)(C(=O)c1cccnc1)c1cccnc1`, the Potency result in assay [12], in assay [2], in assay [3], in assay [14], in assay [15] and in assay [5] was “inactive” in each case. In addition, the Potency entry in assay [6], in [7], in assay [8], in assay [16] and in assay [11] was “inactive” throughout. The molecule was classed as inactive in assay [9] and in [17].
In the case of `Cc1ccc2nc(N)[nH]c(=O)c2c1Sc1ccncc1`, the Potency result in [12], in assay [18], in assay [13], in assay [5], in assay [6] and in assay [8] was “inactive” in each case. The Potency entry in [16], in assay [10] and in assay [11] was “inactive” each time. Moreover, the result in [17] was inactive.
As for `CCCCCCC(CO)CCCC` (stereo unspecified), the Potency result in assay [12], in assay [13], in assay [2], in assay [3], in assay [14] and in [15] was “inactive” throughout. Also, the Potency result in [5], in [6], in [7], in assay [8], in assay [16] and in assay [10] was “inactive” each time. Besides, the Potency entry in assay [11] is “inactive”. The molecule was called inactive in assay [9] and in assay [17].
As for `COc1cc(NCc2ccc3nc(N)nc(N)c3c2C)cc(OC)c1OC`, the Potency result in assay [12], in assay [13], in assay [4], in [14], in assay [6] and in assay [8] was “inactive” each time. For the same molecule, in [11], the Potency result was “inactive”. Also, in [2], the Potency was 0.237 µM (active). For the same molecule, in [17], the call was inactive.
`COc1cc(OC)c2ccc(=O)oc2c1`: the Potency entry in assay [12], in assay [19], in assay [13], in assay [2], in assay [20] and in [3] was “inactive” each time. Moreover, the Potency entry in assay [14], in [15], in assay [5], in assay [6], in assay [8] and in assay [16] was “inactive” each time. For the same molecule, in assay [11], the Potency result is “inactive”. Moreover, the molecule was called inactive in assay [9].
In the case of `Cc1c(C2(c3cc(Br)c(O)c(Br)c3C)OS(=O)(=O)c3ccccc32)cc(Br)c(O)c1Br`, the Potency result in assay [12], in [19], in assay [6], in assay [10] and in [11] was “inactive” in each case. For the same molecule, the Potency is 14.9 µM (active) in [13], 23.6 µM (active) in assay [2], 13.3 µM (active) in [5] and 18.8 µM (active) in assay [8]. In addition, the outcome in assay [17] was inactive.
